# Screening results deposited in PubChem by National Center for Advancing Translational Sciences (NCATS).
# uPA surface inh = blocks generation of uPA at the cell surface; cell surface uPA generation assay, qHTS; Potency, µM (titrated, usually from 38.3 µM), inactives show top-dose activity change, negative = inhibition, usual class: inhibitors; 330,000 compounds, 0.31% hits; AID 540303; active means well fitted inhibition curve with a large enough effect; inconclusive means small, poorly fitted or top-dose-only effect; inactive means no such curve, though single readings can be large or run the other way; tested in mouse RAW 264.7 cells; further: potency means the concentration at half of the fitted maximal effect; nearly all actives have a fitted effect of over 55% in size
# HT1080 IDH1KD tx = kills HT-1080 cells with IDH1 knockdown. HT-1080 IDH1 knockdown viability, ATP luminescence, 48 h. Potency, µM (doses to about 46.1 µM), inactives show at the highest dose activity, negative = toxicity, most hits filed as cytotoxic. 360,000 compounds, 2% hits;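 further: potency means the concentration at half of the fitted maximal effect; 0% = DMSO wells and -100% = cell-free medium wells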
#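 After a 2 h attachment period, IDH1KD HT-1080 cells took pin-transferred compound for 48 h at 37 °C; ATP-based luminescence after 10 min room-temperature reagent incubation reported viability.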
# IL-1B inflam inh = inflammasome signaling inhibition, IL-1 beta readout | activity change, % at 57.5 µM | THP-1 LPS/ATP IL-1B secretion, AlphaLISA, 16 h; hits give low values | 360,000 compounds, 4.7% hits; in the data active means activity change below about -50%; inconclusive means mostly about -30% to -49%
#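 THP-1 cells pretreated 1 hr with compounds (up to 57.5 uM final), then stimulated with LPS (250 ng/mL final) plus ATP (1.25 mM final); secreted IL-1B measured by AlphaLISA after 16 hr, decreased signal indicating inhibition.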
# TDP1 cell noCPT = qHTS for Inhibitors of human tyrosyl-DNA phosphodiesterase 1 (TDP1): qHTS in cells in absence of CPT; DT40 Tdp1-/- hTDP1 cells, no CPT, ATP luminescence, 48 h; Potency, µM (top dose mostly 46.2 µM), for the others: at the top dose activity change, negative = growth inhibition, hits mostly inhibitors; 420,000 compounds, 15% hits; further: potency means the concentration at half of the fitted maximal effect; nearly all actives have a fitted effect of over 55% in size
#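 Seeded 400 DT40-hTDP1 cells/well (vehicle DMSO, no 20 nM CPT); pinned compounds; ≥48 hr at 37 °C; CellTiter-Glo luminescence as viability measure.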
# TDP1 cell CPT = DT40-hTDP1 cell growth loss with CPT; chicken DT40 Tdp1-/-;hTDP1 cells + 20 nM CPT, ATP luminescence, 48 h; Potency, µM (doses to about 46.2 µM), for the others: top-dose activity change, negative = growth inhibition, actives largely listed as inhibitors; 420,000 compounds, 12% hits; further: potency means the concentration at half of the fitted maximal effect; nearly all actives have a fitted effect of over 55% in size
#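 Chicken DT40 Tdp1-/- cells stably complemented with human TDP1 were seeded at 400 cells/well in medium containing 20 nM camptothecin, exposed to pin-transferred compounds, and grown at 37 °C for at least 48 hr. Viability was read as ATP luminescence.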
# HT1080NT lethal = kills 2HG-producing HT-1080-NT fibrosarcoma cells | HT-1080-NT fibrosarcoma viability, CellTiter-Glo ATP luminescence, 48 h | Potency, µM (titrated, usually from 46.1 µM), for inactives: at the highest dose activity, negative = less viability, actives largely listed as cytotoxic | 360,000 compounds, 1.6% hits | AID 686970;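 further: NT is the 2HG producing partner of a matched IDH1 knockdown line; potency means the concentration at half of the fitted maximal effect; 0% = DMSO-treated cells and -100% = media-only wells without cells; nearly all actives have a fitted effect of over 55% in size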
#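 Compounds were tested in concentration-response format on HT-1080-NT cells for 48 hours at 37 degrees C. Cell viability came from CellTiter-Glo luminescence; curves were classified by r2, response magnitude and activity.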
# * marks the source's active call; other numbers are inactive results; ? = inconclusive; . = no result shown; ! = a repeat was not active; [ ] = remark or other dose. This is a sample that favours compounds with a hit; in the whole collection about 19% have one here. Unless noted, the call rests on the fitted dose curve; in most records, active means well fitted curve in the direction sought with a large enough effect; inconclusive means small, poorly fitted or top-dose-only effect, or another doubt; inactive means no such curve, though single readings can be large; an effect the other way counts as inactive or inconclusive. Unless noted, on the % scale 0 is the no-effect control and ±100 the full control effect.
SMILES,uPA surface inh,HT1080 IDH1KD tx,IL-1B inflam inh,TDP1 cell noCPT,TDP1 cell CPT,HT1080NT lethal
NC(=O)CN(c1ccc(Oc2ccccc2)cc1)S(=O)(=O)c1ccccc1,18%,-13%,17,?,21µM*,-4%
O=C(OCN1C(=O)c2ccccc2C1=O)c1cc(S(=O)(=O)N2CCOCC2)ccc1F,2%,-17%,-57*,12%,-3%,7%
O=C(NCc1ccc(F)cc1F)[C@@H]1CCCN1C(=O)[C@@H]1CCCN1C(=O)c1ccc(Cl)cc1,.,1%,12,?,?,3%
COc1cccc(C(C)(O)c2nc(-c3cccc(C(=O)O)c3)cs2)c1 (stereo not given),.,8%,4,4%,-22%,15%
CCC(=O)NC(=S)Nc1ccc(NC(=S)NC(=O)c2ccccc2)cc1,-8%,-2%,1,18µM*,?,-7%
CC=Cc1cc(OC)c2c(c1)C(C)C(c1ccc(O)c(OC)c1)O2 (stereo not given),-1%,2%,-65*,?,?,-1%
O=C1CCCC1C(=O)Nc1ccc2ccccc2c1 (stereo not given),-2%,2%,?,-22%,0%,3%
CCn1c(SCC(=O)NNC(=O)c2ccc(OC)cc2)nnc1C1CC1,-1%,4%,-2,-26%,-9%,27%
CCOC(=O)C1CCN(C(=O)C(CC)c2ccccc2)CC1 (stereo not given),5%,10%,15,-26%,-2%,6%
CN(C)N=Nc1ccc(/C=C2\C=Cc3ccccc32)cc1,.,.,.,?,14µM*,.
O=S1(=O)CCOC[C@H](c2ccccc2)N1Cc1ccc(F)cc1,.,.,.,11µM*,?,.
Cc1cn([C@H]2C[C@H](O)[C@@H](CCC(=O)NCCc3cnc[nH]3)O2)c(=O)[nH]c1=O,-6%,0%,-23,3%,-7%,2%
Cc1coc2c1c(C)cc1oc(=O)c(CC(=O)NCCc3ccc(Cl)cc3)c(C)c12,.,.,.,?,-23%,.
Cc1c(C(=O)N2CCN(c3ccccn3)CC2)sc2ncnc(N3CCN(c4ccccc4)CC3)c12,1%,-5%,-18,12µM*,?,-9%
CC1(C(=O)NCc2ccccc2)Cc2c(-c3cccc(C(N)=O)c3)ccnc2O1 (stereo not given),.,?,38,2.3µM*,3.3µM*,?
Cc1sc2nc3ccc(NCc4ccco4)nn3c(=O)c2c1C,-6%,-8%,-8,21µM*,?,-1%
O=C(NC1CCCCC1)c1cc2nc3c(c(C(F)(F)F)n2n1)CCCC3,-1%,-1%,-17,21µM*,?,0%
CCN(CC)S(=O)(=O)c1ccc(N2CCOCC2)c(NC(=O)Cc2cccc3ccccc23)c1,6%,-7%,-1,16µM*,?,-1%
COc1ccc(C(=O)Nc2nc3ccc(OC)cc3s2)cc1,?,-14%,0,?,?,-24%
CC(C)(C)NC(=O)CN(C(=O)CN1C(=O)C(=O)c2ccccc21)C(C)(C)C,3%,10%,-10,1%,-24%,30%
Cc1ccc(NC(=O)CN(C)CC(=O)Nc2sc3c(c2C(N)=O)CCC3)cc1,-2%,-16%,-28,?,?,-21%
OCCC1CN(Cc2ccon2)CCN1CCc1ccccc1 (stereo not given),-7%,2%,17,1%,-2%,2%
CCOC(=O)c1sc(=S)n(C)c1NC(=O)c1cccc(Br)c1,13%,?,-13,21µM*,21µM*,?
CN1CC2(Cc3cc([N+](=O)[O-])ccc31)C(=O)OC(C)(C)OC2=O,.,.,.,-22%,-7%,.
O=[N+]([O-])c1ccc(N2CCN(Cc3ccc(Br)o3)CC2)cc1,3%,-11%,-28,-8%,?,-19%
SMILES,uPA surface inh,HT1080 IDH1KD tx,IL-1B inflam inh,TDP1 cell noCPT,TDP1 cell CPT,HT1080NT lethal
COc1ccc(/C=C/CN2CCCC(C(=O)c3ccc(OC)c(F)c3)C2)cc1 (stereo not given),1%,-19%,-93*,?,?,-15%
O=S1(=O)CCOC[C@H](c2ccccc2)N1Cc1cccc(F)c1,14%,17%,-16,13µM*!,?,0%
COc1ccc(N(CC(=O)NCCSc2ccccn2)S(=O)(=O)c2ccccc2)c(OC)c1,0%,8%,-12,21µM*,?,7%
CN(C(=O)CN1C(=O)/C(=C/c2ccccc2Cl)SC1=S)C1CCS(=O)(=O)C1 (stereo not given),6%,18%,?,?,16µM*,12%
CC(C)(C)c1cc(C(C)(C)C)c2oc(=O)c(-c3nc4ccccc4[nH]3)cc2c1,.,.,.,8.2µM*,9.2µM*,.
O=C(N/N=C/c1ccc2c(c1)OCO2)c1cc(-c2ccncc2)nc2ccccc12,-10%,2.6µM*,26,4.1µM*,3.7µM*,?
O=C(O)CCC(=O)Nc1ccc(-c2nc3ccc(C(=O)c4ccccc4)cc3[nH]2)cc1,-2%,?,0,4%,1%,13%
Cc1[nH]c2ccccc2c1/C=C/c1c[nH]c2ccccc12,.,.,.,11µM*,?,.
COC(=O)[C@]1(CC(C)C)N[C@H](c2ccc(-c3ccc(C(C)=O)cc3)cc2)[C@@H]2C(=O)N(C)C(=O)[C@@H]21,6%,12%,17,?,-22%,17%
COc1cccc(N2CCN(CC(=O)Nc3ccccc3C(=O)NCc3ccccc3)CC2)c1,-2%,-4%,-9,16µM*,?,3%[9.24 µM]
CC1(C)CC(=O)c2sc(NC(=O)c3ccco3)nc2C1,10µM*,-1%,-10,-24%,-11%,14%
O=C(Nc1cccc(F)c1)N(Cc1ccc(Cl)cc1)CC(O)C(F)(F)F (stereo not given),7%,?,-18,26µM*,?,21µM*
COc1ccc(CNC(=O)CN(C(=O)CCC(=O)Nc2nccs2)c2cccc(C)c2)cc1,3%,?,17,?,?,?
Cc1c(C(=O)OC2CCCC2)[nH]c2c1C(=O)CC(c1ccc(C(C)(C)C)cc1)C2 (stereo not given),.,.,.,?,18µM*,.
Cc1cc(O)c2c(c1)CC1C3CCC4CC(=O)CCC4(C)C3CC(=O)C21C (stereo not given),14%,0%,35,12µM*,18µM*,-2%
COc1ccc(/C=C2\SC(=O)N(CCCC(=O)Nc3ccc(C(=O)O)cc3)C2=O)cc1OC,5%,12%,12,2%,-1%,15%
